Laboratory results published in the supplement of paper PMC13380429.

Test system: Vero E6 infected with SARS-CoV-2
Assay: inhibition of SARS-CoV-2 cytopathic effect; higher = more antiviral protection, active = above 15
Conditions: 48 h

Measured: inhibition of SARS-CoV-2 cytopathic effect

O=C1O[C@H]([C@@H](O)CO)C([O-])=C1O.[Na+] [sodium-ascorbate]
inactive: 1 nM -1.43% | 8.33 nM 0.79% | 100 nM 0.39% | 833.33 nM 1.19% | 10000 nM 2.74%

C[C@H](N)C(=O)N[C@@H](CCC(N)=O)C(=O)O [dipeptamin]
inactive: 1 nM -0.51% | 8.33 nM 1.67% | 100 nM -0.9% | 833.33 nM 0.75% | 10000 nM 0.66%

COc1ccc(NS(=O)(=O)c2sc3ccc(Cl)cc3c2C)cc1N1CCNCC1
inactive: 1 nM 0.93% | 8.33 nM 3.35% | 100 nM 0.86% | 833.33 nM 3.23% | 10000 nM -3.32%

C(#Cc1nc2ncccc2nc1OCCN1CCCC1)c1ccccc1
active: 10000 nM 15.8%
inactive: 1 nM -1.59% | 8.33 nM -0.87% | 100 nM -1.72% | 833.33 nM 7.05%

C[N+](C)(C)CC(=O)O [betaine]
inactive: 1 nM -1.71% | 8.33 nM -0.6% | 100 nM 0.16% | 833.33 nM 1.31% | 10000 nM -1.65%

COc1ccc(C(C)=O)c(O)c1 [paeonol]
inactive: 1 nM 1.08% | 8.33 nM 1.99% | 100 nM 2.76% | 833.33 nM 0.69% | 10000 nM -4.98%

COC[C@H](NC(=O)c1cnc(C)s1)C(=O)N[C@@H](COC)C(=O)N[C@@H](Cc1ccccc1)C(=O)[C@@]1(C)CO1 [oprozomib]
active: 100 nM 38.6% | 833.33 nM 34.5% | 10000 nM 24.7%
inactive: 1 nM 0.33% | 8.33 nM 3.66%
